B2AR arrestin = beta2AR (human) beta-arrestin recruitment activity. P07550. beta-arrestin recruitment to beta2AR, cell-based reporter. Potency, µM (series often up to 46.1 µM), usual class: activators. hit rate 0.02% among 330,000. AID 492947; active means well fitted activation curve with a large enough effect; inconclusive means small, poorly fitted or top-dose-only effect; further: nearly all actives have a fitted effect of over 65% in size
DRD3 agonist = agonists of human D3 dopamine receptor | P35462 | D3R DiscoveRx beta-arrestin cells, luminescence, 90 min | max activation, % | hit rate 0.58% among 410,000 | AID 652048; in the data active means max activation above about 30%
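Agonist mode: compounds and dopamine controls were applied to plated cells for 90 min at 37 degrees C after an overnight attachment at 1500 cells/well. Luminescent read-out followed 30 - 60 minutes at room temperature with DiscoveRx detection reagent.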
D3 antag = D3 dopamine receptor (human) antagonism | P35462 | max response, negative = inhibition, % | hit rate 2.5% among 360,000 | D3R cells, DiscoveRx beta-arrestin luminescence, antagonist mode; hits give low values; in the data active means max response below about -50%; inconclusive means no clear call, values can overlap the other calls
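Cells expressing the human receptor were seeded at 1500 cells/well, incubated overnight at 37 degrees C in 5% CO2, then exposed to library compounds with dopamine controls for 90 minutes at 37 degrees C before luminescent detection.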
TSHR antag = antagonists of human thyroid stimulating hormone receptor. TSHR-expressing cells, TSH-stimulated cAMP HTRF, 2 h; hits give low values. AID 504810. hit rate 0.2% among 330,000. activity change, negative = inhibition, % at 11.5 µM;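 active means activity change below a set negative limit, meaning inhibition stronger than a set level, cut at about -70% in these data; inconclusive means activity change between two set negative limits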
Target sequence (P16473 whole entry, looked up): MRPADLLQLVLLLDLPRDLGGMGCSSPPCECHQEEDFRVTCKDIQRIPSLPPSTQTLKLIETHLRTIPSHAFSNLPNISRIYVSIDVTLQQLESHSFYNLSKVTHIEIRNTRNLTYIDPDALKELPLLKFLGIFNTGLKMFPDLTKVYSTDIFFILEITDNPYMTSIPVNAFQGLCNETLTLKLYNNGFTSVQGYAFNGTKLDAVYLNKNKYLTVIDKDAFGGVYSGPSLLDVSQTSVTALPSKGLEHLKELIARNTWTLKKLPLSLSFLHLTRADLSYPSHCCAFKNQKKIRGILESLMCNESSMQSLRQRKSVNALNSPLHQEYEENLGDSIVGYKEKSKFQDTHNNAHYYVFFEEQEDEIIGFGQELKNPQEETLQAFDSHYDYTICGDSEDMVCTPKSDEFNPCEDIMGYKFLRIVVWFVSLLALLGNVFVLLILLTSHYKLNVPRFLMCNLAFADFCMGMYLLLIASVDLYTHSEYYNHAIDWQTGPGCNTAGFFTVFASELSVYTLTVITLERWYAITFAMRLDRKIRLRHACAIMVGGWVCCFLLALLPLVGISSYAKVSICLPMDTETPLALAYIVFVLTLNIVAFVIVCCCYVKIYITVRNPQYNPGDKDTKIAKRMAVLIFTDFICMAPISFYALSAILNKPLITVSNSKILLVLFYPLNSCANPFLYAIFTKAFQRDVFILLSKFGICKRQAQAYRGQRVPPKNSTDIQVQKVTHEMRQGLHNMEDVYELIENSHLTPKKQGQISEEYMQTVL
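Read-out is FRET at 665 nm (cryptate excitation 337 nm) from a cryptate-tagged anti-cAMP antibody, competed by cell cAMP against cAMP-d2. Compounds are tested on freshly harvested TSHR cells challenged with 4nM TSH (EC80) for 2 hours at 37 deg C.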
Numbers stand for hits; – = inactive; ? = inconclusive; · = no result shown. Sampled rows, rich in hits. Any-hit rate of the full collection: about 2.9%.

SMILES	B2AR arrestin	DRD3 agonist	D3 antag	TSHR antag
Cc1ccc(CNC(=O)CCc2ccc(S(=O)(=O)NCC(C)C)cc2)cc1	–	–	-51.3	–
COC(c1ccccc1)c1nnc(CCC(=O)N2CCCCCCC2)o1 (centres undefined)	–	–	–	–
CC(=O)OCC1=C[C@@H]2OC(=O)C3=CO[C@@H](O[C@@H]4O[C@H](CO)[C@@H](O)[C@H](O)[C@H]4O)[C@H]1[C@@H]32	–	70.0	–	–
Cc1ccc(Cl)cc1NC(=O)c1oc2ccc(S(=O)(=O)N3CCCCC3)cc2c1C	·	–	·	·
O=C(Nc1cccc(C(F)(F)F)c1)c1ccc(Cn2cc(Br)cn2)o1	–	–	–	–
CCN(CC)S(=O)(=O)c1ccc2nc(NC(=O)c3cncc(Br)c3)sc2c1	·	–	·	·
CN(C)Cc1c(C(=O)Nc2ccccc2)[nH]c2ccccc12	–	–	-57.3	–
CC1CCN(S(=O)(=O)c2cc(C(=O)NCc3ccc(N(C)C)cc3)n(C)c2)CC1	·	–	·	·
CCc1ccc(/C=C(/C#N)c2nc(-c3ccc(C)cc3)cs2)cc1	·	–	·	·
Cc1cccc(NC(=S)N/N=C/c2ccc([N+](=O)[O-])s2)c1	–	–	-97	–
COc1ccc(N2CCN(C(=O)[C@@H](NC(=O)c3ccccc3Cl)C(C)C)CC2)cc1	–	–	–	–
O=C(c1ccco1)N1CCN(CCCCOc2ccc(F)cc2)CC1	–	66.4	–	–
Cc1ccc(S(=O)(=O)N2CCN(CCOc3cccc(C)c3)CC2)cc1	–	–	-55.0	–
Cc1ccc(CNC(=O)c2oc3ccc(S(=O)(=O)N4CCCC(C)C4)cc3c2C)cc1 (centres undefined)	·	–	·	·
CC1CCc2nn(CC(=O)NCCCN3CCCC3=O)cc2C1 (centres undefined)	–	–	–	–
CCOC(=O)c1cnc2ccc(OCC)cc2c1NCc1ccccc1	–	48	–	–
CCOc1cc(N2CCOCC2)c(OCC)cc1NC(=O)c1cccc(N(C)C)c1	–	–	–	–
COc1ccc(/C=N/NC(=O)Cn2nc([N+](=O)[O-])cc2C)c(OC)c1OC	–	–	–	–
O=C(NCCc1ccccc1)C1Cc2c(-c3ccccc3)ccnc2O1 (centres undefined)	·	–	-67.5	·
COc1ccccc1NC(=S)NNC(=O)c1ccc(O)cc1	–	–	-82.7	–
NNC(=O)c1cc2ccccc2[nH]1	–	–	-52	–
Cc1ccc(NC(=S)C2=C(O)c3sccc3N(C)S2(=O)=O)cc1	–	–	-88	–
CC(C)C(O)(C#CCN1CCCCC1)c1ccccc1 (centres undefined)	–	–	-71.4	–
Cc1ccc(CNC(=O)CSc2c3c(nc4cc(Cl)ccc24)CCCC3)o1	–	–	-76.3	–
O=C(/C=C/c1ccccc1)c1ccc2ccccc2c1	·	–	-50.6	·
SMILES	B2AR arrestin	DRD3 agonist	D3 antag	TSHR antag
CN(CCOc1cccc2ccccc12)Cc1ccccc1	–	–	-75.5	–
CCCS(=O)(=O)N1CCC(C(=O)NCCN2CCC(Cc3ccccc3)CC2)CC1	–	–	-56.5	–
c1ccc(OCCCc2nc(-c3ccncc3)no2)cc1	–	–	-52	–
Cc1nn2c(=O)cc(COC(=O)Cc3ccccc3)nc2s1	·	–	·	·
CCN(CC)C(=O)CSC1=Nc2ccccc2C2=NC(c3ccccc3)C(=O)N12 (centres undefined)	–	–	-62	–
CCC1=C(c2ccc(C)cc2)S(=O)(=O)N=C1N1CCC(C(=O)Nc2ccccc2C(=O)OC)CC1	·	–	·	·
CC(=O)Nc1ccc(C(=O)Nc2nc(-c3cccnc3)cs2)cc1	–	–	–	–
CCOC(=O)c1sc2ncn(CC(=O)Nc3ccc(C)cc3C)c(=O)c2c1C	·	–	·	·
CC1CCCCN1C/C=C/c1ccccc1[N+](=O)[O-] (centres undefined)	–	–	–	–
CCc1cccc(NC(=O)Cn2c(=O)n(CC3CCC(C(=O)NC)CC3)c(=O)c3sccc32)c1 (centres undefined)	·	–	·	·
CNC(=O)C1CCC(Cn2c(=O)c3sccc3n(CC(=O)Nc3cc(F)ccc3F)c2=O)CC1 (centres undefined)	·	–	·	·
CCCCC(=O)Nc1cccc(NC(=O)c2ccccc2Br)c1	–	–	-61	–
Cc1cccc(CNC(=O)c2cnc3sc(N4CCCCCC4)nn3c2=O)c1	·	–	·	·
CCCN1CCN(CCCNC(=O)CN2C(=O)C(CC)Oc3ccccc32)CC1 (centres undefined)	–	–	–	–
COc1ccc(CCNC(=O)CCc2c(C)c3cc4c(C)coc4c(C)c3oc2=O)cc1OC	·	–	·	·
CCOCCCn1c(=N)c(C(=O)NC2CCCC2)cc2c(=O)n3cccc(C)c3nc21	·	–	·	·
COc1ccccc1NC(=S)NNC(=O)c1nn(C)c(C)c1Cl	–	–	-68.8	–
COc1ccc(OC)c(CN2CCN(CCc3ccccc3)C(CCO)C2)c1 (centres undefined)	–	–	-56	–
Cc1ccc(C(C)C)c(OCc2nn(CC(=O)c3ccc(Cl)cc3)c3[n+]2CCCCC3)c1	–	–	-52	–
COc1ccccc1CCN1COc2c(cc3c(C)c(C)c(=O)oc3c2C)C1	·	–	·	·
CC1CCCN(C/C=C/c2ccccc2[N+](=O)[O-])C1 (centres undefined)	–	–	-91	–
CC(=O)Nc1cccc(NC(=O)c2ccccc2Cl)c1	·	–	-55	·
CCc1cc2c(cc3c(=O)n(CC(=O)NC4CCC(C)CC4)ncn32)s1 (centres undefined)	·	–	·	·
Cc1cccc(-n2nc(C)c(C(=O)Nc3cc(C)ccc3C)c2-n2cccc2)c1	·	–	·	·
Cc1ccc(C)c(NC(=O)CSc2nnc(-c3ccncc3)n2N)c1	–	–	-70.0	–
SMILES	B2AR arrestin	DRD3 agonist	D3 antag	TSHR antag
CCCCCC(=O)NNC(=O)c1ccc(-c2ccccc2)cc1	–	36	–	–
CCOc1cc(CNC(=O)c2ccc3c(c2)N(C)C(=O)C2CCCCN32)cc(OCC)c1OCC (centres undefined)	·	–	·	·
O=C1C(c2cccc(Br)c2)N(CCc2ccccc2)C(=O)CN1C1CCCCC1 (centres undefined)	·	–	·	·
COC(=O)Cc1ccc(OC2(C)CCN(Cc3ccccc3)C2)cc1 (centres undefined)	·	–	-89.0	·
CC(C)c1nnc(NC(=O)c2nc(S(=O)(=O)Cc3ccccc3)ncc2Cl)s1	–	–	-64	?
O=C(Nc1cccnc1)c1cc(-c2cccc(Br)c2)nc2ccccc12	–	–	–	–
CCCSc1nc2sc3c(c2c(=O)n1-c1ccccc1)CCC(C)C3 (centres undefined)	·	–	·	·
CCOC(=O)C1=C(C)c2ccccc2N(S(=O)(=O)C(F)(F)F)C1C(=O)OCC (centres undefined)	–	–	–	–
CC(=O)N1c2ccccc2CC1C(=O)N1CCN(c2cccc(C)c2C)CC1 (centres undefined)	·	–	·	·
CCOc1ccccc1NC(=O)C(C)N(c1ccccc1)S(C)(=O)=O (centres undefined)	·	37.1	·	·
